# Target: T1, OTUD5 (UniProt Q96G74)
# T1 sequence (whole entry): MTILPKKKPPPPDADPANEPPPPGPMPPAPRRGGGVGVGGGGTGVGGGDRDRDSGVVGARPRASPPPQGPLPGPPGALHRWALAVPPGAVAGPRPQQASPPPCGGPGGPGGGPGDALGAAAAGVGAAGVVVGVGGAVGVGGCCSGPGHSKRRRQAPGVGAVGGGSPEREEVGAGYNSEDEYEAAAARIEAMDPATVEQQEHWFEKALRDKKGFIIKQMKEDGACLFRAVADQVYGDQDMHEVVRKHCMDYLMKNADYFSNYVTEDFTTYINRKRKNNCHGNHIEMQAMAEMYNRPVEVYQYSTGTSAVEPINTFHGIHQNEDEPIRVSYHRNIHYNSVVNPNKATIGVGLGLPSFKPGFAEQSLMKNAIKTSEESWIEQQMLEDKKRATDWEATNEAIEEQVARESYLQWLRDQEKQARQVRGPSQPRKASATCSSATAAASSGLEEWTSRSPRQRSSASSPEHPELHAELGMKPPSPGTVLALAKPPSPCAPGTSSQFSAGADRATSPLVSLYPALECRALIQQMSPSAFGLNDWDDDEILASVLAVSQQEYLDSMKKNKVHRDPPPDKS
# Experiment: log2 ratio of Biotin-Ahx-Ub-VS probe labelling (fragment/DMSO); higher = less target engagement (more negative = stronger competition), active = hit call of the paper (q ≤ 0.05, log2 ratio ≤ -1)
# Settings: compound concentration: 200 uM; treatment time: 3 h
# Procedure, shortened: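 Values give the average log2 ratio of fragment to vehicle, assessed by unpaired t-test on global-median-normalised Spectronaut label-free quantities. Proteins needed ≥2 unique peptides. HEK293T lysate (495 µg per sample) was treated in triplicate with fragment at 200 µM or vehicle for 3 h and then with Biotin-Ahx-Ub-VS at 0.5 µM final for 1 h. Labelled DUBs were NeutrAvidin-enriched, digested and run by diaPASEF LC-MS/MS.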
row,SMILES,log2 ratio of Biotin-Ahx-Ub-VS probe labelling
1,Cc1ccc(CN(C)C(=O)CCl)o1,-0.308 (inactive)
2,O=C(CCl)N1CCC[C@@H]1c1ccon1,-0.427 (inactive)
3,COCC1C=CCCN1C(=O)CCl (stereo not given),-0.298 (inactive)
4,Cl.Cn1c(CNC(=O)CCl)nc2cccnc21,-0.323 (inactive)
5,Cc1cccc(C)c1NC(=O)CCl,-0.42 (inactive)
6,O=C(CCl)N1CCCC1c1ccsc1 (stereo not given),-0.65 (inactive)
7,NC(=O)C1CCCCN1C(=O)CCl (stereo not given),-0.638 (inactive)
8,Cc1cnc2[nH]cc(CCNC(=O)CCl)c2c1,-0.26 (inactive)
9,Cc1ccc(CNC(=O)CCl)nc1C.Cl,-0.221 (inactive)
10,O=C(CCl)N1CCN2C(=O)CCC2C1 (stereo not given),-0.499 (inactive)
11,O=C(CCl)N1CCOCCC1c1ccccc1 (stereo not given),0.0776 (inactive)
12,O=C(CCl)N1CCc2[nH]c3ccccc3c2C1,-1.55 (active)
13,CN(CCC(O)c1ccc(Br)cc1)C(=O)CCl (stereo not given),-0.354 (inactive)
14,CC(NC(=O)CCl)c1cnn(C2CC2)c1 (stereo not given),-0.626 (inactive)
15,CCN(C(=O)CCl)C1CCS(=O)(=O)C1 (stereo not given),-0.272 (inactive)
16,COc1ccc(-c2csc(NC(=O)CCl)n2)cc1,-0.997 (inactive)
17,Cc1noc(N2CCN(C(=O)CCl)CC2)n1.Cl,-0.0833 (inactive)
18,O=C(CCl)N1CCCCCC1c1ncon1 (stereo not given),-0.654 (inactive)

row,SMILES,log2 ratio of Biotin-Ahx-Ub-VS probe labelling
1,O=C(CCl)N1CCc2sccc2C1,-0.923 (inactive)
2,O=C(CCl)Nc1ccc2c(c1)OC(F)(F)O2,-0.515 (inactive)
3,O=C(CCl)N(C1CCCC1)C1CCS(=O)(=O)C1 (stereo not given),-0.379 (inactive)
4,O=C(CCl)N1CCCC2CCCCC21 (stereo not given),-0.314 (inactive)
5,O=C(CCl)Nc1cccc(NC(=O)c2ccccc2)c1,-0.0636 (inactive)
6,O=C(CCl)N1CCOCC1C1CC1 (stereo not given),-0.313 (inactive)
7,Cl.O=C(CCl)N1CCCC(c2ncc[nH]2)C1 (stereo not given),-0.22 (inactive)
8,O=C(CCl)N1CC=C(c2c[nH]c3ccccc23)CC1,-1.27 (active)
9,Cl.O=C(CCl)N1CCC(Cc2nccs2)C1 (stereo not given),-0.302 (inactive)
10,O=C(CCl)Nc1ccccc1C(F)(F)F,-0.489 (inactive)
11,Cc1ccc(C)c(Oc2ccc(CNC(=O)CCl)cn2)c1.Cl,-0.697 (inactive)
12,CC(=O)Nc1ccc(NC(=O)CCl)cc1,-0.406 (inactive)
13,O=C(CCl)N1CCC2(CCC(O)CC2)CC1,-0.29 (inactive)
14,Cc1conc1C1CN(C(=O)CCl)C1,-0.861 (inactive)
15,COc1ccccc1C(C)NC(=O)CCl (stereo not given),-0.514 (inactive)
16,Cc1ccc(-c2nnc(C)[nH]2)c(NC(=O)CCl)c1,-0.237 (inactive)
17,CS(=O)(=O)c1ccc(CNC(=O)CCl)cc1,-0.368 (inactive)

# Reference: the supplement of paper PMC11732987, “Enantioselective OTUD7B fragment discovery through chemoproteomics screening and high-throughput optimisation” (Communications Chemistry, 2025)
